Measurements taken from PubChem BioAssay (Tox21).
Unmarked numbers belong to inactive results. Results filed as inconclusive are left out. Where a call stands in place of a potency, no number is given. Activity calls are given as the source filed them. Unless noted, calls follow the shape of the dose curve; as a rule, active = well fitted curve in the direction sought with a large enough effect in the repeat runs; inconclusive = weak or mixed curves; inactive = no such curve, though single readings can be large; an effect the other way counts as inactive or inconclusive.

Key:
[1] = qHTS assay to identify small molecule antagonists of the retinoid acid receptor (RAR) signaling pathway - cell viability counter screen (AID 1159551); also: nearly all actives have a fitted effect of over 35% in size
Procedure, shortened: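 In this counter screen, the RARE-luciferase line C3RL4 was exposed for 6 h at 37 C and 5% CO2 to compounds with retinol at 1 uM final. Cellular ATP, read by luminescence, served as the viability measure.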

[2] = qHTS assay to identify small molecule antagonists of the retinoic acid receptor (RAR) signaling pathway (AID 1159552; also: nearly all actives have a fitted effect of over 50% in size)
Procedure, shortened: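 Retinol signaling pathway inhibitors screened in C3RL4 RARE-luciferase reporter cells seeded overnight at 37 C, then compounds added with 1 uM (final) retinol as pathway substrate. After 6 hr at 37 C, luciferase luminescence read after 30 min at room temperature.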

[3] = qHTS assay to identify small molecule agonists of the retinoic acid receptor (RAR) signaling pathway (AID 1159553); also: potency is read from the fitted curve at half-maximal effect
Procedure, shortened: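 In this cell-based screen, 1,000 C3RL4 cells per well were cultured overnight, dosed with test chemicals in DMSO for 6 hr, and assessed for RARE luciferase luminescence.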

[4] = qHTS assay to identify small molecule antagonists of the estrogen related receptor (ERR) signaling pathway from Tox21 library - cell viability counter screen (AID 1224834); also: nearly all actives have a fitted effect of over 30% in size
Procedure, shortened: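 Counter screen run in ERR cells (2,000 cells/well): cells pre-incubated 6 h, then treated with compounds for 17.5 h at 37 C. Fluorescence was read 30 min after CellTiter-Fluor addition.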

[5] = molecular target: Luciferin 4-monooxygenase (Photinus pyralis) (UniProt P08659); experiment: qHTS assay to identify small molecule inhibitors of firefly luciferase (AID 1224835); also: nearly all actives have a fitted effect of over 25% in size; also: potency is read from the fitted curve at half-maximal effect
Chain of Luciferin 4-monooxygenase (Photinus pyralis) (P08659 whole entry, looked up): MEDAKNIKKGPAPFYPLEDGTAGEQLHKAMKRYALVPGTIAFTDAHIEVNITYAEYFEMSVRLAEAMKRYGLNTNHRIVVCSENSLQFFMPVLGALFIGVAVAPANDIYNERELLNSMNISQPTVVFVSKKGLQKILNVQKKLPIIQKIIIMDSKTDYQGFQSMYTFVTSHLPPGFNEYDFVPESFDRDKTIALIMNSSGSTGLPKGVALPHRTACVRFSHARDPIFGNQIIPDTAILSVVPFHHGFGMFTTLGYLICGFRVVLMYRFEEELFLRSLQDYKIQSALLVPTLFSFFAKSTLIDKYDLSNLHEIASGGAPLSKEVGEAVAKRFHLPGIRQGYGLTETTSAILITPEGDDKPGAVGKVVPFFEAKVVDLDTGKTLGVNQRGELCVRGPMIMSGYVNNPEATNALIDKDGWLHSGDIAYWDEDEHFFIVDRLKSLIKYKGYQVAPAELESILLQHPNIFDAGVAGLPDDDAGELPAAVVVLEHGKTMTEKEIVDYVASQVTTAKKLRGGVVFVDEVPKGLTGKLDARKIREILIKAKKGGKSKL
Procedure, shortened: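 Inhibition of purified Photinus luciferase is measured by luminescence. Substrate levels (D-luciferin, ATP) sit at their KM values. Each compound is tested in a concentration series.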

[6] = qHTS assay to identify small molecule agonists of the constitutive androstane receptor (CAR) signaling pathway - cell viability counter screen (AID 1224836); also: nearly all actives have a fitted effect of over 45% in size
Procedure, shortened: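 HepG2 cells stably carrying hCAR and a CYP2B6-2.2kb reporter; 15-concentration compounds plus PK11195 (final 0.75 uM), 23 hr at 37 C/5% CO2. Viability read by CellTiter-Fluor fluorescence.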

[7] = qHTS assay to identify small molecule antagonists of the constitutive androstane receptor (CAR) signaling pathway - cell viability counter screen (AID 1224837); also: nearly all actives have a fitted effect of over 45% in size
Procedure, shortened: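 CITCO at 50 nM final was added alongside compounds (15 concentrations) to double-stable hCAR/CYP2B6-2.2kb HepG2 cells. Following 23 hr at 37 C, cell viability was quantified by CellTiter-Fluor fluorescence intensity.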

[8] = molecular target: Nuclear receptor subfamily 1 group I member 3 (Homo sapiens) (UniProt Q14994); experiment: qHTS assay to identify small molecule agonists of the constitutive androstane receptor (CAR) signaling pathway (AID 1224839); also: nearly all actives have a fitted effect of over 15% in size; also: potency is read from the fitted curve at half-maximal effect
Chain of Nuclear receptor subfamily 1 group I member 3 (Homo sapiens) (Q14994 whole entry, looked up): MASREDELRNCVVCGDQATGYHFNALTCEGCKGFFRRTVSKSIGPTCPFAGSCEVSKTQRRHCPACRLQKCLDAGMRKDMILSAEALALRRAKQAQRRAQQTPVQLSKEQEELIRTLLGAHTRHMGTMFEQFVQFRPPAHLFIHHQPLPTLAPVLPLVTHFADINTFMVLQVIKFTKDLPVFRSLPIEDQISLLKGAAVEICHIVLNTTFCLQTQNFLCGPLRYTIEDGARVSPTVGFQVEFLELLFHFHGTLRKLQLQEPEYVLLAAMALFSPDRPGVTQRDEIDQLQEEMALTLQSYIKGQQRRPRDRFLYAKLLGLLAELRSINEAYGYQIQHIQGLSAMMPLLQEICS
Procedure, shortened: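 HepG2 cells stably co-transfected with hCAR and a CYP2B6-2.2kb luciferase reporter; compounds at 15 concentrations with 0.75 uM PK11195 present. After 24 hr at 37 C, luciferase read by ONE-Glo luminescence.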

[9] = qHTS assay to identify small molecule antagonists of the estrogen related receptor signaling pathway with the pleiotropic PPARgamma coactivator (PGC) from Tox21 10K library - cell viability counter screen (AID 1224840; active = well fitted cell-killing curve with a large enough effect in the repeat runs, not every such curve was filed as active; also: nearly all actives have a fitted effect of over 40% in size)
Procedure, shortened: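 Readout: fluorescence intensity from CellTiter-Fluor after 30 min at 37 C/5% CO2. Preceded by 17.5 h treatment of PGC/ERR cells with DMSO-dissolved compounds, added 6 h post-seeding.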

[10] = molecular target: Thyrotropin receptor (Homo sapiens) (UniProt P16473); experiment: qHTS assay to identify small molecule agonists of the thyroid stimulating hormone receptor (TSHR) signaling pathway (AID 1224843; calls by dose curve; also: nearly all actives have a fitted effect of over 45% in size)
Chain of Thyrotropin receptor (Homo sapiens) (P16473 whole entry, looked up): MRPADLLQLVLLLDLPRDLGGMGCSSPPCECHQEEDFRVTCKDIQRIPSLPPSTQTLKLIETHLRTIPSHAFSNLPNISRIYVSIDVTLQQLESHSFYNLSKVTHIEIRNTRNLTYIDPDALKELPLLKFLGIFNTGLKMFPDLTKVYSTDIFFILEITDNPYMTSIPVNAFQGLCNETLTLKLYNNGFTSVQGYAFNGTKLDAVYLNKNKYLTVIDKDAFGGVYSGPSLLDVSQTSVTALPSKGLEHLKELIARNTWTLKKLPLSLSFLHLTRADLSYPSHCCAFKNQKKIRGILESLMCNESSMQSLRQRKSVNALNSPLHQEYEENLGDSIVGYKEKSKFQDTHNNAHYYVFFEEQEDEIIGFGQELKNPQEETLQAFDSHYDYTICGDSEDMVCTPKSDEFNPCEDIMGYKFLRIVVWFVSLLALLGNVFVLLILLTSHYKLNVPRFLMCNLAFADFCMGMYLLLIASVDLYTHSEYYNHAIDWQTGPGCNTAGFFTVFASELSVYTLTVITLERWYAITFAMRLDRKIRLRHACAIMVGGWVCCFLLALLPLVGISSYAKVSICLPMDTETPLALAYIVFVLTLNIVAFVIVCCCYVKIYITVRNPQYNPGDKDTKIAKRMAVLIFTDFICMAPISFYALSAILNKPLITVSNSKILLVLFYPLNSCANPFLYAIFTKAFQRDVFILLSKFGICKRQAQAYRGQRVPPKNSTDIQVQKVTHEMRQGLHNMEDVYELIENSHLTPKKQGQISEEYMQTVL
Procedure, shortened: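 Agonist activity read as cAMP rise via d2/cryptate HTRF competition, 1 h room-temperature detection, in HEK293 cells expressing TSHR. Fifteen-point titrations, each run in triplicate, with a 30 min room-temperature incubation beforehand.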

[11] = qHTS assay to identify small molecule agonists of the hypoxia (HIF-1) signaling pathway - cell viability counter screen (AID 1224844; calls by dose curve; also: nearly all actives have a fitted effect of over 50% in size)
Procedure, shortened: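 In this counter screen, HRE-bla ME-180 cell viability after 17 hrs of compound exposure at 37C was read by CellTiter-Glo luminescence, multiplexed with the beta-lactamase reporter measurement.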

[12] = qHTS assay to identify small molecule agonists of H2AX (AID 1224845; active = well fitted activation curve with a large enough effect in the signal ratio in the repeat runs, not every such curve was filed as active; the % refers to the signal ratio)
Procedure, shortened: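 Phospho-H2AX Ser139 measured by HTRF (ex 320 nm; em 665 and 620 nm) after 24 hr antibody incubation. Compounds, 15 concentrations, 0.76% DMSO, were applied to CHO-K1 cells for 3hr at 37C before lysis.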

[13] = qHTS assay to identify small molecule agonists of H2AX - cell viability counter screen (AID 1224847; calls by dose curve;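 also: wild-type CHO-K1 cells; top concentration of the series differs between compounds; nearly all actives have a fitted effect of over 30% in size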)
Procedure, shortened: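 CHO-K1 cells plated overnight at 37C, then exposed 3 h at 37C to compounds at 15 concentrations (0.76% DMSO final). Viability by CellTiter-Glo luminescence after 30 min at room temperature.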

[14] = qHTS RealTime-Glo MT Cell Viability Assay in HepG2 cells - 24 hour (AID 1224867); also: nearly all actives have a fitted effect of over 50% in size
Procedure, shortened: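 Real-time, nonlytic viability: 600 HepG2 cells/well mixed with NanoLuc enzyme plus prosubstrate; 5 h settle, compound (DMSO) added by pintool; luminescence monitored over 40 h at 37 C.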

[15] = molecular target: Nuclear receptor subfamily 1 group I member 3 (Homo sapiens) (UniProt Q14994); experiment: qHTS assay to identify small molecule antagonists of the constitutive androstane receptor (CAR) signaling pathway (AID 1224838); also: nearly all actives have a fitted effect of over 40% in size
Procedure, shortened: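 Inhibition of CITCO-driven (50 nM final) CYP2B6 reporter expression is measured in HepG2 cells stably carrying hCAR. Fifteen compound concentrations are applied for 24 h at 37 C, followed by luciferase luminescence.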

[16] = qHTS assay to identify small molecule agonists of the hypoxia (HIF-1) signaling pathway (AID 1224846; active = well fitted activation curve with a large enough effect in the signal ratio in the repeat runs, not every such curve was filed as active; the % refers to the signal ratio)
Procedure, shortened: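 ME-180 HRE-bla reporter cells; compounds in DMSO, 17 h at 37C; read-out beta-lactamase via CCF4-AM FRET.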

[17] = qHTS assay to identify small molecule antagonists of the estrogen related receptor signaling pathway with the pleiotropic PPARgamma coactivator (PGC) from Tox21 10K library (AID 1224841; call rule not given here; also: actives are mostly falling curves and most rising ones were filed inactive; nearly all actives have a fitted effect of over 50% in size)
Procedure, shortened: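 One-Glo luminescence, measured after half an hour at room temperature, quantified reporter output of PGC/ERR cells. These had been plated at 2,000 per well, incubated 6 h, dosed with compounds in DMSO, then kept 18 h at 37 C.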

[18] = qHTS assay to identify small molecule agonists of the estrogen related receptor (ERR) signaling pathway from Tox21 library (AID 1224849; calls by dose curve; also: nearly all actives have a fitted effect of over 15% in size); details: ERR reporter cell line, ONE-Glo luciferase, 18 h; at 92.4 µM (top of the series) unless noted
Procedure, shortened: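 Luciferase activity in ERR pathway reporter cells served as the agonist readout; exposure lasted 18 h at 37 C, with ONE-Glo detection after 30 min at room temperature.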

[19] = qHTS assay to identify small molecule agonists of the estrogen related receptor signaling pathway with the pleiotropic PPARgamma coactivator (PGC) from Tox21 10K library (AID 1224842); also: nearly all actives have a fitted effect of over 15% in size
Procedure, shortened: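 Luminescence from One-Glo (30 min, room temperature) measured after PGC/ERR cells had 18 h at 37 C with pinned compound (23 nL in DMSO). Cells had been seeded at 2,000 per well and pre-incubated 6 h.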

[20] = qHTS assay to identify small molecule antagonists of the estrogen related receptor (ERR) signaling pathway from Tox21 library (AID 1224848); also: nearly all actives have a fitted effect of over 50% in size
Procedure, shortened: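 Luciferase luminescence (ONE-Glo, 30 min room temperature) was the read-out. Cells of the NTP-supplied ERR line, 2,000 per well, were given 6 h at 37 C before compound addition in DMSO and 18 h exposure at 37 C.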

Row | SMILES | outcome [1] | outcome [2] | Potency [3] | outcome [4] | Potency [5] | outcome [6] | outcome [7] | Potency [8] | outcome [9] | Potency [10] | outcome [11] | outcome [12] | outcome [13] | outcome [14] | outcome [15] | outcome [16] | Potency [17] | activity change, positive = activation [18] | Potency [19] | outcome [20]
1 | CCc1ncc(C)[nH]1 | inactive | inactive | inactive | inactive | inactive | inactive | inactive | inactive | inactive | inactive | inactive | inactive | inactive | inactive |  |  |  |  |  | 
2 | CC(C)(C)NCC(O)COc1cccc2c1CCC(=O)N2 (stereo not drawn) | inactive | inactive | inactive | inactive | inactive | inactive | inactive | inactive | inactive | inactive | inactive | inactive | inactive | inactive |  |  |  |  |  | 
3 | Cc1cc(=O)oc2cc(O[C@@H]3SC[C@@H](O)[C@H](O)[C@H]3O)ccc12 | inactive | inactive | inactive | inactive | inactive | inactive | inactive |  | inactive | inactive | inactive | inactive | inactive | inactive | inactive | inactive |  |  |  | 
4 | Cc1ccc(NC(N)=O)cc1 | inactive | inactive | inactive | inactive | inactive | inactive | inactive | inactive | inactive | inactive | inactive | inactive | inactive | inactive |  | inactive |  |  |  | 
5 | CC[C@@]1(c2ccccc2)NC(=O)N(C)C1=O | inactive | inactive | inactive | inactive | inactive | inactive | inactive |  | inactive | inactive | inactive | inactive | inactive | inactive |  |  | inactive | 3.28% [at 42.5 µM] |  | 
6 | CCCCC(O)/C=C(C)/C=C/C=C/C(=O)N1CCCC1=O (stereo not drawn) | inactive | inactive | inactive | inactive | inactive | inactive | inactive | inactive | inactive | inactive | inactive | inactive | inactive | inactive |  | inactive |  |  |  | 
7 | CCOC(=O)COc1ccc2c(C)c(CCN(CC)CC)c(=O)oc2c1Cl | inactive | inactive | inactive | inactive | inactive | inactive | inactive | inactive | inactive |  | inactive | inactive | inactive | inactive |  |  |  |  |  | 
8 | C=C(C)C(=O)OCCOC1CC2CC1C1C=CCC21 (stereo not drawn) | inactive | inactive | inactive | inactive | inactive | inactive | inactive | inactive | inactive |  | inactive | inactive | inactive | inactive |  |  | inactive |  | inactive | 
9 | Nc1nc(Cl)cc(Cl)n1 | inactive | inactive | inactive | inactive | inactive | inactive |  |  | inactive |  | inactive | inactive |  | inactive | inactive | inactive | inactive | -1.17% |  | inactive
10 | CCCC(C)C(O)CC (stereo not drawn) | inactive | inactive | inactive | inactive | inactive | inactive |  |  | inactive | inactive | inactive | inactive | inactive | inactive |  | inactive | inactive | -0.957% | inactive | inactive
11 | CCN1CCN(C(=O)N[C@@H](C(=O)N[C@@H]2C(=O)N3C(C(=O)O)=C(CSc4nnnn4C)CS[C@H]23)c2ccc(O)cc2)C(=O)C1=O | inactive | inactive | inactive | inactive | inactive | inactive | inactive |  | inactive | inactive | inactive | inactive | inactive | inactive |  | inactive |  |  |  | 
12 | O=C(O)Cc1ccccc1Oc1ccc(Cl)cc1Cl | inactive | inactive | inactive | inactive | inactive | inactive |  |  | inactive | inactive | inactive | inactive | inactive | inactive |  | inactive |  |  |  | 
13 | CC(C)(C)c1ccc(C(=O)CCCCl)cc1 | inactive | inactive | 5.96 µM (active) | inactive | 7.76 µM (active) | inactive |  | 21.1 µM (active) | inactive | inactive | inactive | inactive | inactive | inactive |  |  |  |  |  | 
